Reference: PubChem BioAssay AID1446 (The Scripps Research Institute Molecular Screening Center, 2008)
About 2,400 (1.1%) of roughly 220,000 compounds were called active. Only a selection was taken, and actives are over-represented in it overall. Values without a mark were called inactive.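 The calls were made as follows: active = inhibition above the campaign mean plus 3 SD over all tested compounds (cut at about 24% in these data); inactive = the rest.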

test: reduced viability of JAK2V617F-dependent Ba/F3 cells, primary screen, JAK2V617F inhibitor project, cell-based, Ba/F3 EpoR-JAK2V617F, luminescence (AID 1446); conditions: ATP luminescence, at 5.6 µM, active compounds read high;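 also: cytokine-independent growth of Ba/F3 cells driven by EpoR plus mutant JAK2; 0% = DMSO-treated cells and 100% = JAK inhibitor I control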

Row | Structure (SMILES) | inhibition
1 | O=c1[nH]c(CN2CC=C(c3ccccc3)CC2)nc2scc(-c3cccs3)c12 | -4.83%
2 | COc1ccc(-n2c(-c3ccccc3)nc3ccccc3c2=O)cc1 | 0.29%
3 | CN1CCN(/N=C/c2c[nH]c3ccccc23)CC1 | -2.46%
4 | CC1=C(C(=O)Nc2ccccc2)S(=O)(=O)CCO1 | -1.56%
5 | CSc1nc2ccc(C)cc2c(=O)n1-c1cccnc1 | 3.49%
6 | Cn1c(O)c(C(=Nc2ccc(F)cc2)c2ccccc2)c(=O)n(C)c1=O | -3.28%
7 | CNC(=O)O/N=C(\N)Cc1csc2ccc(Cl)cc12 | 1.27%
8 | O=c1[nH]c(=O)n(CCc2ccccc2)c(O)c1/C=N/N1CCOCC1 | -2.98%
9 | O=C(O)COc1ccccc1/C=C1\C(=O)NC(=O)N(CCC2=CCCCC2)C1=O | -1.88%
10 | CCCCCCCCCCCCn1ccc(=N)cc1 | 98.4% (active)
11 | CCOP(=O)(OCC)C(NC(=O)c1ccc(OC)cc1)C(Cl)(Cl)Cl (stereo not given) | 1.2%
12 | CCOc1cccc(=NC2CCCCC2)c2c(C)[nH]c(C)c12 | 34% (active)
13 | CC1=C2C(=O)C3C(CC=C4CC(OC5OC(O)C(O)C(O)C5CO)CCC43C)C2CCC12OC1CC(C)CNC1C2C (stereo not given) | 0.84%
14 | CC1=CC(=Cc2sc3ccccc3[n+]2C)C=C(C)O1 | 101% (active)
15 | CCCCC(=O)N/N=C/c1c(O)n(CCC2=CCCCC2)c(=O)[nH]c1=O | -0.19%
16 | O=C1NC(=O)N(CCc2ccc(F)cc2)C(=O)/C1=C/C=C/c1ccccc1 | 1.28%
17 | O=c1[nH]c(=O)n(-c2ccc(F)cc2)c(O)c1C=NCCN1CCCCC1 | 0.16%
18 | Cc1cccc(NC(=O)OC2CN3CCC2CC3)c1 (stereo not given) | 2.6%
19 | CC1(C)Cc2c(C#N)c(N3CCNCC3)nc(-c3ccco3)c2CS1 | 1.65%
20 | Cc1ccc(CN2CCCC(C(=O)c3ccc4c(c3)OCO4)C2)cc1C (stereo not given) | -3.5%
21 | CCOc1ccc(-c2cc(C)[n+](CCN(CC)CC)c(-c3ccc(OCC)cc3)c2)cc1 | 98.2% (active)
22 | CN(C)CC1Oc2ccccc2OC1(O)c1ccccc1 (stereo not given) | 91.1% (active)
23 | COc1cc(OC)cc(C2(C#N)CCN(C)CC2)c1 | -0.42%
24 | CCOP(=O)(OCC)C(NC(=O)NC)C(N)=O (stereo not given) | 3.57%
25 | O=c1[nH]c(=O)n(CCc2ccc(F)cc2)c(O)c1/C=N/N1CCCCC1 | -0.8%
